For the first assay, the target named is DCX. Put plainly: pooled miR-30 sensor sort-seq; sequence = guide strand. To be noted: shRNA.
The sequence TTGATCACAATGCTGTTCCTTA registered a sensor-assay potency score (higher = more potent) of 0.503. As to TTACTTGTGACTGTGGAGGAGA, the sensor-assay potency score (higher = more potent) was -0.0876.

TTCTCTTATATGGACTGTCTAT returned a sensor-assay potency score (higher = more potent) of -0.935. As for TCAATTATTAGTATTTAGCTGA, the sensor-assay potency score (higher = more potent) was found to be 0.00518. TCTATCTTAAAACAGCTGCAGG returned a sensor-assay potency score (higher = more potent) of -0.806. As for TAGAGTTTTTTGACAACCCCGG, the sensor-assay potency score (higher = more potent) is -0.351. TTTATTTCCATAGCAAACTGGA displayed a sensor-assay potency score (higher = more potent) of -0.272. Consider TAAATTAACACCTACAATCTGG, for which the sensor-assay potency score (higher = more potent) was -0.105.

In turn, AATGACATTACACACATCTTGC gave a sensor-assay potency score (higher = more potent) of -0.654. On to TACAAGGTGACTTCTGTTGTGC, for which the sensor-assay potency score (higher = more potent) worked out at 0.124. The sequence ATTCTTGGTGTACTCCACCTTT registered a sensor-assay potency score (higher = more potent) of -0.629.

Take TTTCATTTAAATCAACTCCGAT: the sensor-assay potency score (higher = more potent) was -0.0704. Same read-out and setting: the result for TTCGGTAGAAGCTACAGTGGGC reads 0.324; that for TTAAAGAACTTACCACACGTGG, -0.728.

The sequence TTGTATACAAGTCATAAGGGAT displayed a sensor-assay potency score (higher = more potent) of -0.914. Regarding TTAACACCTACAATCTGGCTTC, the sensor-assay potency score (higher = more potent) was determined as 0.157.

TTCATTTAAATCAACTCCGATT had a sensor-assay potency score (higher = more potent) of -0.375.

Take TTTCTGGCTATAACTATTCTAA: the sensor-assay potency score (higher = more potent) is -0.801.

The target in the next assay is DDAH1. The assay is described as above. As to conditions: shRNA.
For the sequence TTAATTAAAACTGAGCAGCAGG, the sensor-assay potency score (higher = more potent) is -0.0699.

For the sequence TTAGATATATACAGTTTGCTGC, the sensor-assay potency score (higher = more potent) was -0.536. With TAAAGTTGCATTTTCATCTTTC, the sensor-assay potency score (higher = more potent) was 0.237. For the sequence TAAACCTTTGCACTTTCTGGAT, the sensor-assay potency score (higher = more potent) was -0.647.

TTTCTGGATACTCTTCCGGGGT showed a sensor-assay potency score (higher = more potent) of -1.06. Same read-out and setting: the result for TACAGTTTGCTGCTATGTCATC reads -1.54; that for TACTATATTGAGCTGAAGTTTT, -1.16. The sequence TAAAACATCTCCGCCATCTAAA had a sensor-assay potency score (higher = more potent) of -0.943. Sequence ATCTCTACTATATTGAGCTGAA showed a sensor-assay potency score (higher = more potent) of -0.824. Consider TTTCATCTCTACTATATTGAGC, for which the sensor-assay potency score (higher = more potent) is -0.645. TTGCATGATCTTAAGGGCCTTC returned a sensor-assay potency score (higher = more potent) of -0.108. Take TTCATCTTTCATCTCTACTATA: the sensor-assay potency score (higher = more potent) is -1.1.

For another assay, the target named is DDB2. Described as above. As to conditions: shRNA.
As to TTTTGAAATTAGGATCTGGGTA, the sensor-assay potency score (higher = more potent) was -0.102. In turn, TGAGTTTCCATCGAACACGTCG registered a sensor-assay potency score (higher = more potent) of 0.1. In the case of TAAACTCGGATCTCGCTCTTCT, the sensor-assay potency score (higher = more potent) stood at 0.0905. On the same count and under the same terms, the result for TGACACATCATCTTCCCTGAGT reads 0.0365; that for TAGAGCTGACACATCATCTTCC, 0.382; that for AACTTTTGAAATTAGGATCTGG, 0.321. TAAAGTCTTGCAGCCTAGTTGT had a sensor-assay potency score (higher = more potent) of -0.222.

As to TCTCCTGTGACCACCATTCGGC, the sensor-assay potency score (higher = more potent) was -0.886.

For TTTAGTTCCAAGATAACCTTGG, the sensor-assay potency score (higher = more potent) came out at 0.69. In turn, TACAACTTTTGAAATTAGGATC displayed a sensor-assay potency score (higher = more potent) of -0.816.

The values above are taken from the OligoGym collection.
Also: reference of the scale not given here.
